Shown are actives, neighbours in structure and some others; about 9.9% of the full set was active somewhere.
Tau FP inhib – tau fibrillization inhibition (FP) | actives 0.39% (n = 280,000) | P10636 | K18 P301L tau heparin fibrillization, Alexa594 FP, 6 h | Potency, µM (titrated, usually from 57.7 µM), most hits filed as inhibitors; also: nearly all actives have a fitted effect of over 55% in size
Target sequence (P10636 561-689 P618L limits assumed): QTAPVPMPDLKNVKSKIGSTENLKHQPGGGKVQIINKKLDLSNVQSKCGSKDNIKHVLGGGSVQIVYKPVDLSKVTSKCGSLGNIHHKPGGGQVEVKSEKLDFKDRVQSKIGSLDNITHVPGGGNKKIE
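Compound effects on tau fibrillization are measured by Alexa 594 fluorescence polarization (ex 555, em 632 nm). K18 P301L tau is used at 15 uM with 0.24 uM labeled tracer, and 20 uM heparin induces aggregation over 6 hr at 37 C.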
Tau fluor cs – counter-screen for tau fibril formation inhibitors; Potency, µM (series often up to 57.7 µM); tau K18 P301L Alexa594 fluorescence, heparin fibrillization; actives 0.93% (n = 280,000); also: nearly all actives have a fitted effect of over 55% in size
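Human tau K18 P301L (15 uM unlabeled, 0.24 uM Alexa 594-labeled) in 100 mM sodium acetate pH 7 with 20 uM heparin, 6 hr at 37 C. ThT 30 uM added, 1 hr ambient; Alexa 594 FP and total fluorescence read at 555/632 nm.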
Tau ThT inhib – blocks human tau fibril formation measured by thioflavin T | recombinant tau K18 P301L (four-repeat tau fragment), heparin-induced fibrillization, ThT fluorescence | actives 2.1% (n = 270,000) | Potency, µM (series often up to 57.4 µM), usual class: inhibitors; also: nearly all actives have a fitted effect of over 55% in size
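Aggregation was driven by heparin (20 uM final) acting on recombinant tau […] bearing P301L in 100 mM sodium acetate pH 7; fibrils were detected with Thioflavin T.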
KDM4E inh – blocks human JMJD2E demethylase activity | B2RXH2 | JMJD2E catalytic domain, FDH-coupled NADH fluorescence (FDH is formaldehyde dehydrogenase) | Potency, µM (highest dose often 57.1 µM), actives largely listed as inhibitors | actives 1.6% (n = 230,000) | AID 2147; active = well fitted inhibition curve with a large enough effect, not every such curve was filed as active; inconclusive = small, poorly fitted or top-dose-only effect, or another doubt; inactive = no such curve, though single readings can be large or run the other way; also: nearly all actives have a fitted effect of over 50% in size
Target sequence (B2RXH2 1-337 limits assumed): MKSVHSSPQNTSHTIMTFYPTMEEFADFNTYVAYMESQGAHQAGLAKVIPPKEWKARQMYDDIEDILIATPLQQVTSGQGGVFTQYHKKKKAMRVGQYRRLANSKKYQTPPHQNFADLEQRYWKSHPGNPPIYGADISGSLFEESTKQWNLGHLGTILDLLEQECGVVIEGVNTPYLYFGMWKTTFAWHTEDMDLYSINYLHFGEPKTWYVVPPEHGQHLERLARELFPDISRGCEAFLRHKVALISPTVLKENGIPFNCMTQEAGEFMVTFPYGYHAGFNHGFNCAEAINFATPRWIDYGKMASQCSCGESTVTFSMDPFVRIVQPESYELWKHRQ
HPGD block – HPGD (human) dehydrogenase inhibition. P15428. purified HPGD, NADH fluorescence kinetic, PGE2 substrate. Potency, µM, most hits filed as inhibitors. AID 894. actives 4.3% (n = 150,000); active = well fitted inhibition curve with a large enough effect, not every such curve was filed as active; inconclusive = small, poorly fitted or top-dose-only effect, or another doubt; inactive = no such curve, though single readings can be large or run the other way
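20 nM HPGD preincubated 15 min at room temperature with compound in 50 mM Tris-HCl pH 8, 0.01% Tween 20. Started with 1 mM NAD+ and 30 uM prostaglandin E2; NADH fluorescence (360/450 nm) read 5 times over 30-s intervals, last minus first.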
ALDH1A1 inh – blocks purified human ALDH1A1 activity; AID 1030; actives 7.3% (n = 220,000); Potency, µM (top dose mostly 75.3 µM), actives largely listed as inhibitors; Purified ALDH1A1, NADH fluorescence, propionaldehyde substrate; active = well fitted inhibition curve with a large enough effect, not every such curve was filed as active; inconclusive = small, poorly fitted or top-dose-only effect, or another doubt; inactive = no such curve, though single readings can be large or run the other way
A number is an active result; n = inactive; u = inconclusive; x = not tested or not shown; [ ] = dose if it differs, or a comment. Unless noted, calls follow the shape of the dose curve; as a rule, active = well fitted curve in the direction sought with a large enough effect; inconclusive = small, poorly fitted or top-dose-only effect, or another doubt; inactive = no such curve, though single readings can be large; an effect the other way counts as inactive or inconclusive.

SMILES	Tau FP inhib	Tau fluor cs	Tau ThT inhib	KDM4E inh	HPGD block	ALDH1A1 inh
COCCn1c(=O)c(-c2cn(C)c3ccccc23)nc2cnc(Oc3ccccc3)nc21	x	x	x	x	n	u
O=C(O)c1ccc([N+]2=Cn3c(nc4ccccc43)C2)cc1	x	x	x	x	n	n[13.5 µM]
Cc1cc(C)c2[nH]c(=O)c(C(c3nnnn3CC3CCCO3)N3CCCC(C)C3)cc2c1 (stereo unspecified)	u	n	32µM	u	u	u
Cc1ccc(Cl)cc1N1CCN(C(=O)Cn2nc(C)n3c(cc4sccc43)c2=O)CC1	n	n	u	x	x	x
COc1ccc(NC(=S)Nc2ccccc2OC)c(OC)c1	n	n	n	n	x	25.1µM
Cc1cccc(Oc2ccc(NC(=O)C3CC=CCC3C(=O)O)cc2)c1 (stereo unspecified)	n	n	n	n	x	1.78µM
CC(C)(/C=N/O)/[N+]([O-])=C/C=[N+](\[O-])C(C)(C)/C=N/O	n	n	n	n	n	u
Cc1ccc(-n2c(C)cc(/C=N/NC(=O)c3ccncc3)c2C)c(C)c1	n	n	n	n	n	13µM
CCOc1ccccc1N(C)C(=O)c1cc(S(=O)(=O)NCc2ccc(C)cc2)ccc1F	n	n	n	x	x	x
COc1ccc(/C=N/NC(=O)c2ccc3nc[nH]c3c2)cc1OC	n	n	u	n	x	x
Cc1[nH]c(=S)[nH]c(=O)c1Cc1ccccc1	n	n	n	n	n	n
O=c1c2ccccc2nc(-c2ccccc2)n1Cc1ccccc1	n	n	n	n	n	15.8µM
Cc1ccc(CSCCNC(=O)c2ccc(Cl)c(S(=O)(=O)N3CCOCC3)c2)cc1	n	u	u	n	n	u
O=C(Cn1cc(C(F)(F)F)ccc1=O)N/N=C/c1cccc(Cl)c1	n	n	n	n	n	n
CC(=O)N1CCN(c2cc(N3CCCC3)c(F)cc2[N+](=O)[O-])CC1	n	n	u	n	x	u
O=C(C1=C(O)C(=O)N(Cc2ccco2)C1c1cccnc1)c1cc2ccccc2o1 (stereo unspecified)	n	n	u	n	n	14µM
CCN(c1ccc(NC(=O)COC(=O)CCc2cc(OC)c(OC)c(OC)c2)cc1)C(C)C	n	n	n	n	x	18µM
O=C1C=C(NNC(=O)c2ccccc2Br)CCC1	n	n	n	n	n	n
O=C1O/C(=C/c2ccccc2)c2ccccc21	n	n	n	u	u	u
CC(=O)N1CCCc2cc(S(=O)(=O)N(C)CC(=O)Nc3ccc(F)c(Cl)c3)ccc21	n	n	n	x	x	x
COC(=O)N/N=C/c1cn(CCOc2ccccc2)c2ccccc12	u	u	u	n	x	x
O=C(COC(=O)c1ccccc1NC(=O)c1ccccc1)c1ccc([N+](=O)[O-])cc1	n	u	u	n	n	8.91µM
O=C(NC(=S)Nc1cc([N+](=O)[O-])ccc1Cl)c1ccccc1	n	u	u	n	u	8.9µM
CCCC(C)C(=O)Nc1nc(C)c(-c2csc(Nc3cc(OC)ccc3OC)n2)s1 (stereo unspecified)	u	8.9µM[quencher]	u	u	n	u
CCOc1cc(CNc2ccc(O)cc2)cc(Br)c1OCc1ccccc1	n	8.9µM[quencher]	u	x	x	x
SMILES	Tau FP inhib	Tau fluor cs	Tau ThT inhib	KDM4E inh	HPGD block	ALDH1A1 inh
Cc1cccc(C)c1N1CCN(C(=O)N2CCCCC2)CC1	n	n	n	n	x	u
O=C(CN1CCN(c2nc(-c3ccccc3)cs2)CC1)NNC(=O)c1ccco1	n	n	n	n	x	n
CCOC(=O)c1c(NC(=O)c2ccoc2C)sc(C(=O)N(C)C)c1C	n	n	n	u	u	20µM
Cc1c(C(=O)NCCSCc2ccc(Cl)cc2Cl)cccc1[N+](=O)[O-]	n	u	n	n	22µM	u
CCN1CCN(Cc2ccc(NC(=O)c3cc(NC(=O)C(=O)c4c[nH]c5ccccc45)cc(OC)c3)cc2C(F)(F)F)CC1	14µM	u	n	n	x	x
C1CCCNCC1	x	x	x	x	n	22.4µM
CCOc1ccccc1NC(=O)CCC(=O)Nc1ccc2nc(N3CCN(C)CC3)cc(C)c2c1	n	n	u	u	u	u
Cc1cc(C(F)F)n2ncc(C(=O)NC3CCCCCC3)c2n1	n	n	n	n	22.4µM	12.6µM
Cc1ccc(N2C(=O)CC(N(O)C3CC(=O)N(c4ccc(C)cc4)C3=O)C2=O)cc1 (stereo unspecified)	n	n	n	n	32µM	2.8µM
COc1cc(C=O)ccc1OCCOCCOc1ccc(Cl)cc1	n	n	n	n	n	3.55µM
CCOC(=O)/C(C#N)=C1/C(=O)N(Cc2ccccc2)c2ccccc21	n	n	u	n	x	0.112µM
c1ccc(Cn2cc(CN3CCCCO3)c(-c3ccc4c(c3)OCO4)n2)cc1	n	n	n	n	x	31.6µM
CCCc1cc(=O)oc2c(C)c3c(cc12)CN(CCc1ccc(Cl)cc1)CO3	n	u	u	x	x	x
Cn1nnc(NC(=O)c2ccco2)n1	n	n	n	n	n	n
CC(C)(C)CC(=O)NCC(c1ccc2c(c1)OCO2)N1CCOCC1 (stereo unspecified)	n	n	n	x	x	x
CC(C)OC(=O)c1nnn(-c2nonc2N)c1CSc1ccccn1	n	n	n	n	u	2.2µM
O=S(=O)(c1ccccc1)c1nc(Nc2cccc(O)c2)sc1Cl	n	u	n	n	n	n
COc1ccc(Cl)cc1N(C(=O)Nc1cccc(Cl)c1)C1=NCC(C)S1 (stereo unspecified)	n	n	n	n	n	n
Nc1ccc(Nc2nc(-c3cc4ccccc4oc3=O)cs2)cc1	n	8.9µM[quencher]	u	n	x	u
COc1ccccc1CNC(=O)Cn1cccc1	n	n	n	n	15.8µM	n
N#CC1=C(SCC(=O)c2ccc(Br)cc2)NC2=C(C(=O)CCC2)C1c1ccco1 (stereo unspecified)	n	u	14µM	n	n	u

From PubChem BioAssay
